Among the data in PubChem BioAssay (EPA / NIEHS) are outcome and AC50 values, retold here.

The structures appear in SMILES notation. The source made the active and inactive calls. Rule for the calls: active = hit-call score of the fitted dose curve at least 0.9, where 1 is the maximum; inactive = score below 0.9.

Read-out in test [1]: Interleukin-8 (IL8), CXCL8 (gene 3576)
Kind of test: BSK_CASM3C_IL8: BioMAP Diversity Plus: CASM3C Assay for Interleukin-8 (IL8) Biomarker Activity (AID 2283042).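 Note: IL-8 protein level quantified by ELISA.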 The conditions noted are these: primary human coronary artery smooth muscle cells; actives raise or lower the signal.

Read-out in test [2]: Human Leukocyte Antigen - DR isotype (HLADR), HLA-DRA (gene 3122)
Kind of test: BSK_CASM3C_HLADR: BioMAP Diversity Plus: CASM3C Assay for Human Leukocyte Antigen - DR isotype (HLADR) Biomarker Activity (AID 2283043).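 Note: cell-surface HLA-DR protein level quantified by ELISA.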 The conditions noted are these: primary human coronary artery smooth muscle cells; actives raise or lower the signal.

Read-out in test [3]: Macrophage colony-stimulating factor (MCSF), CSF1 (gene 1435)
Nature of the test: BSK_CASM3C_MCSF: BioMAP Diversity Plus: CASM3C Assay for Macrophage colony-stimulating factor (MCSF) Biomarker Activity (AID 2283044).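 Note: M-CSF protein amount quantified by ELISA after 24 h exposure.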 The conditions noted are these: primary human coronary artery smooth muscle cells; actives raise or lower the signal.

Read-out in test [4]: Low-density lipoprotein receptor (LDLR), LDLR (gene 3949)
Nature of the test: BSK_CASM3C_LDLR: BioMAP Diversity Plus: CASM3C Assay for Low-density lipoprotein receptor (LDLR) Biomarker Activity (AID 2283045).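 Note: LDLR protein level on the cell surface quantified by ELISA.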 The conditions noted are these: primary human coronary artery smooth muscle cells; actives raise or lower the signal.

Read-out in test [5]: Monocyte Chemoattractant Protein-1 (MCP1), CCL2 (gene 6347)
Nature of the test: BSK_CASM3C_MCP1: BioMAP Diversity Plus: CASM3C Assay for Monocyte Chemoattractant Protein-1 (MCP1) Biomarker Activity (AID 2283046).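 Note: MCP-1 level quantified by ELISA 24 h after dosing.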 The conditions noted are these: primary human coronary artery smooth muscle cells; actives raise or lower the signal.

Test [6] is described as follows: BSK_CASM3C_Proliferation: Cell Proliferation Assessment in the BioMAP Diversity Plus: CASM3C Assay (AID 2283047).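 Note: sulforhodamine B total protein stain as relative cell number at 560 nm; sub-confluent cells exposed 48 h before staining; fitted both ways against DMSO so gain or loss of cell number.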 The conditions noted are these: primary human coronary artery smooth muscle cells.
Read-out in test [7]: Monokine induced gamma interferon (MIG), CXCL9 (gene 4283)
Kind of test: BSK_CASM3C_MIG: BioMAP Diversity Plus: CASM3C Assay for Monokine induced gamma interferon (MIG) Biomarker Activity (AID 2283048).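 Note: MIG protein level measured by ELISA.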 The conditions noted are these: primary human coronary artery smooth muscle cells; actives raise or lower the signal.

Read-out in test [8]: serum amyloid A (SAA), SAA1 (gene 6288)
Kind of test: BSK_CASM3C_SAA: BioMAP Diversity Plus: CASM3C Assay for serum amyloid A (SAA) Biomarker Activity (AID 2283049).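 Note: SAA protein level quantified by ELISA.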 The conditions noted are these: primary human coronary artery smooth muscle cells; actives raise or lower the signal.

Test [9] is described as follows: BSK_CASM3C_SRB: Viability Assessment in the BioMAP Diversity Plus: CASM3C Assay (AID 2283050).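 Note: total protein by SRB staining as cytotoxicity measure in parallel cultures; cells exposed to compound for 24 h.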 The conditions noted are these: primary human coronary artery smooth muscle cells.
Read-out in test [10]: Thrombomodulin, THBD (gene 7056)
Nature of the test: BSK_CASM3C_Thrombomodulin: BioMAP Diversity Plus: CASM3C Assay for Thrombomodulin Biomarker Activity (AID 2283051).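 Note: thrombomodulin protein level measured by ELISA 24 h after dosing.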 The conditions noted are these: primary human coronary artery smooth muscle cells; actives raise or lower the signal.

Read-out in test [11]: Tissue Factor, F3 (gene 2152)
Nature of the test: BSK_CASM3C_TissueFactor: BioMAP Diversity Plus: CASM3C Assay for Tissue Factor Biomarker Activity (AID 2283052).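 Note: cell surface tissue factor protein level read by ELISA.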 The conditions noted are these: primary human coronary artery smooth muscle cells; actives raise or lower the signal.

Read-out in test [12]: Interferon-gamma inducible Protein 10 (IP10), CXCL10 (gene 3627)
Nature of the test: BSK_hDFCGF_IP10: BioMAP Diversity Plus: hDFCGF Assay for Interferon-gamma inducible Protein 10 (IP10) Biomarker Activity (AID 2283053). The conditions noted are these: primary human foreskin fibroblasts; actives raise or lower the signal. The essentials:
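ELISA read-out of IP-10 (CXCL10) from primary human skin fibroblasts, 24 h after compound addition. Gain or loss of signal versus DMSO baseline, bidirectional curve fitting.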

Read-out in test [13]: Urokinase-type plasminogen activator receptor (uPAR), PLAUR (gene 5329)
Kind of test: BSK_CASM3C_uPAR: BioMAP Diversity Plus: CASM3C Assay for Urokinase-type plasminogen activator receptor (uPAR) Biomarker Activity (AID 2283054).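 Note: cell-surface uPAR protein level quantified by ELISA.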 The conditions noted are these: primary human coronary artery smooth muscle cells; actives raise or lower the signal.

Read-out in test [14]: Vascular cell adhesion molecule 1 (VCAM1), VCAM1 (gene 7412)
Kind of test: BSK_CASM3C_VCAM1: BioMAP Diversity Plus: CASM3C Assay for Vascular cell adhesion molecule 1 (VCAM1) Biomarker Activity (AID 2283055).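 Note: VCAM-1 protein level quantified by ELISA on the cells.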 The conditions noted are these: primary human coronary artery smooth muscle cells; actives raise or lower the signal.

Read-out in test [15]: Collagen III, COL3A1 (gene 1281)
Kind of test: BSK_hDFCGF_CollagenIII: BioMAP Diversity Plus: hDFCGF Assay for Collagen III Biomarker Activity (AID 2283056). The conditions noted are these: primary human foreskin fibroblasts; actives raise or lower the signal. The procedure, abridged:
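Human foreskin primary fibroblasts were exposed to test chemicals for 24 h, after which collagen III was quantified by ELISA. Activity was fitted bidirectionally against DMSO as negative control and baseline.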

Read-out in test [16]: Epidermal growth factor receptor (EGFR), EGFR (gene 1956)
Kind of test: BSK_hDFCGF_EGFR: BioMAP Diversity Plus: hDFCGF Assay for Epidermal growth factor receptor (EGFR) Biomarker Activity (AID 2283057). The conditions noted are these: primary human foreskin fibroblasts; actives raise or lower the signal. The procedure, abridged:
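ELISA readout of EGFR on human dermal fibroblasts (primary foreskin cells), 24 h post-dosing; bidirectional curve fit vs DMSO baseline, gain or loss of signal scored.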

Test [17] is described as follows: BSK_hDFCGF_Proliferation: Cell Proliferation Assessment in the BioMAP Diversity Plus: hDFCGF Assay (AID 2283059).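 Note: curves fitted for both rise and fall of signal versus DMSO baseline.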 The conditions noted are these: primary human foreskin fibroblasts. The essentials:
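Steps: dose primary human dermal fibroblasts (foreskin); […] fix in 10% TCA; stain with 0.1% SRB; read 560 nm; fit gain or loss of signal against DMSO.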

Read-out in test [18]: Macrophage colony-stimulating factor (MCSF), CSF1 (gene 1435)
Nature of the test: BSK_hDFCGF_MCSF: BioMAP Diversity Plus: hDFCGF Assay for Macrophage colony-stimulating factor (MCSF) Biomarker Activity (AID 2283060). The conditions noted are these: primary human foreskin fibroblasts; actives raise or lower the signal. The procedure, abridged:
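Human foreskin primary fibroblasts were treated with test chemical for 24 h, and M-CSF was then measured by ELISA. Data were fitted bidirectionally against DMSO as the negative control and activity baseline.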

Test [19] is described as follows: BSK_hDFCGF_SRB: Viability Assessment in the BioMAP Diversity Plus: hDFCGF Assay (AID 2283061).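 Note: cells exposed to compound for 24 h before the read.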 The conditions noted are these: primary human foreskin fibroblasts. The procedure, abridged:
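Human foreskin primary fibroblasts were treated with compound and assessed 24 h after dosing. Total protein was measured by sulforhodamine B staining (0.1% SRB after 10% TCA fixation, 560 nm read) as a cytotoxicity marker, with bidirectional fitting against DMSO baseline.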

For the molecule `COC(=O)CCCCC(=O)OC`, the outcome in test [1], in test [2], in [3], in [4], in test [5] and in test [6] was inactive. The result in test [7], in [8], in test [9], in test [10], in test [11] and in test [12] was inactive. Also, the result in test [13], in test [14], in test [15], in test [16], in test [17] and in test [18] was inactive.
What is called AC50 is the concentration giving half of the maximal activity seen. With `c1ccc2cc3c(ccc4ccccc43)cc2c1`, the result in [1], in [2], in test [3], in [4], in test [5] and in test [7] was inactive. In addition, the result in test [8], in test [9], in test [11], in [12], in test [13] and in [14] was inactive. Besides, the outcome in [15], in [16], in test [17] and in test [18] was inactive. In addition, the AC50 was 3.12 µM (active) in test [6] and 2.24 µM (active) in test [10].
Take `CC(O)CO` (stereo not drawn): the outcome in test [1], in test [2], in test [3], in test [4], in test [5] and in [6] was inactive. Also, the result in test [7], in [8], in test [9], in test [10], in test [11] and in test [12] was inactive. In addition, the result in test [13], in test [14], in test [15], in test [16], in test [17] and in test [18] was inactive. Besides, the result in [19] was inactive.
With `CCCCC(CC)COC(=O)CCCCC(=O)OCC(CC)CCCC` (stereo not drawn), the outcome in test [1], in test [2], in [3], in [4], in [5] and in test [6] was inactive. Moreover, the outcome in test [7], in test [8], in [9], in test [10], in [11] and in test [12] was inactive. The outcome in test [13], in [14], in test [15], in [16], in [17] and in test [18] was inactive.
Take `CC[C@H](C)[C@@H](C(=O)O)n1sc2ccccc2c1=O`: the result in test [1], in [2], in test [3], in [4], in [5] and in test [6] was inactive. Moreover, the result in [7], in test [8], in test [9], in test [10], in [11] and in [12] was inactive. The result in test [13], in [14], in [15], in [16], in test [17] and in test [18] was inactive. Also, the result in [19] was inactive.
As for `CC(C)(C)c1cc(C(C)(C)C)c(O)c(C(C)(C)C)c1`, the outcome in [1], in test [2], in test [3], in test [5], in test [6] and in test [7] was inactive. Also, the outcome in [8], in [9], in [11], in test [13], in test [14] and in [16] was inactive. In addition, the concentration at half-maximal activity (AC50) was 11.8 µM (active) in test [4]; 6.88 µM (active) in test [10]; 32.8 µM (active) in test [12]; 29.3 µM (active) in test [15]; 10.8 µM (active) in test [17]; 31.5 µM (active) in test [18].
For `CCCCCCCCCCCCN1CCCC1=O`, the outcome in test [1], in test [2], in test [3], in [4], in [5] and in test [7] was inactive. Besides, the outcome in test [8], in [11], in [13], in test [14] and in test [16] was inactive. In addition, the AC50 was 32.7 µM (active) in test [6]; 27.4 µM (active) in test [9]; 27.9 µM (active) in [10]; 30.9 µM (active) in test [12]; 14.4 µM (active) in test [15]; 14.6 µM (active) in test [17]. Besides, the half-maximal activity concentration (AC50) was 31 µM (active) in [18] and 34 µM (active) in test [19].
Consider `Oc1cc2ccccc2c2ccccc12`, for which the AC50 is 10.6 µM (active) in test [1]; 7.47 µM (active) in test [2]; 8.24 µM (active) in test [3]; 10.1 µM (active) in test [4]; 11.4 µM (active) in test [5]; 10.5 µM (active) in test [6]. Further, the AC50 in [7] is 11.9 µM (active); in test [8], 11.3 µM (active); in test [9], 11.2 µM (active); in test [11] it was 10.5 µM (active); in test [12], 2 µM (active); in [13], 11.2 µM (active). Moreover, the half-maximal activity concentration (AC50) in test [14] is 8.3 µM (active); in [15] it was 1.9 µM (active); in [17] it was 1.56 µM (active); in test [18], 2.72 µM (active). Further, the outcome in test [10] and in test [16] was inactive.
Consider `c1ccc2c(c1)Cc1ccccc1-2`, for which the result in [1], in test [2], in test [3], in test [4], in test [5] and in test [6] was inactive. For the same molecule, the result in test [7], in [8], in test [9], in test [10], in [11] and in test [12] was inactive. Also, the result in [13], in test [14], in test [15], in test [16], in test [17] and in test [18] was inactive. Also, the outcome in test [19] was inactive.
On to `CCC(C)(C)C1CCC(O)CC1` (stereo not drawn), for which the result in test [1], in test [2], in test [3], in test [4], in test [5] and in test [6] was inactive. Moreover, the result in test [7], in test [8], in test [9], in test [10], in test [11] and in test [12] was inactive. Moreover, the outcome in test [13], in test [14], in test [15], in test [16], in test [17] and in test [18] was inactive.
For the molecule `NCC(F)(F)C(F)(F)C(F)(F)C(F)(F)C(F)(F)C(F)(F)C(F)(F)F`, the outcome in test [1], in [2], in test [3], in test [4], in test [5] and in [6] was inactive. For the same molecule, the outcome in test [7], in [8], in test [9], in test [10], in test [11] and in [12] was inactive. Further, the outcome in test [13], in [14], in test [15], in test [16], in [17] and in test [18] was inactive. The outcome in test [19] was inactive.
